Experimental findings from the supplement of paper PMC7366291 are described below.

Structures can show the parent of a compound that is named as a salt.

The experiment concerns Danio rerio Tg(wt1b:EGFP) embryo, pronephros. The experiment is described as follows: fraction of imaged embryos annotated as normal kidney; higher = less nephrotoxic; extreme values may be limits of the assay. The settings on record: 25 µM; exposure: 24-48 hpf. Summed up: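 Dechorionated Tg(wt1b:EGFP) zebrafish embryos were incubated with 25 μM compound in 0.5% DMSO, 5 mM HEPES-buffered E3 and 0.003% PTU from 24 to 48 hpf at 28.5°C. Pronephroi were then imaged by widefield fluorescence, and the fraction of embryos per treatment assigned by hand to the normal-kidney category is given.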
Consider `CCC(C)C1O[C@]2(C=C[C@@H]1C)C[C@@H]1CC(C/C=C(\C)[C@@H](OC3C[C@H](OC)[C@@H](OC4C[C@H](OC)[C@@H](O)[C@H](C)O4)[C@H](C)O3)[C@@H](C)/C=C/C=C3\COC4[C@H](O)C(C)=CC(C(=O)O1)[C@]34O)O2` (stereo partly specified) [Avermectin B1a], for which the “fraction of imaged embryos annotated as normal kidney” value (“fraction of imaged embryos annotated” below) came to 0.583.
For `CCNCC(O)c1cccc(O)c1` (stereo unspecified) [Etilefrine hydrochloride], the “fraction of imaged embryos annotated” value stood at 0.833.
In the case of `COc1ccc(C(=O)N2CCCC2=O)cc1` [Aniracetam], the “fraction of imaged embryos annotated” value is 0.75.
The value for `CCN[C@@H](C)Cc1cccc(C(F)(F)F)c1` [Dexfenfluramine hydrochloride] was 0.917; that for `C1CCc2nnnn2CC1` [Pentylenetetrazole] was 0.8; that for `C(#CCN1CCCC1)CN1CCCC1` [Tremorine dihydrochloride] was 0.75.
On to `COc1ccc(CCN2CCC(Nc3nc4ccccc4n3Cc3ccc(F)cc3)CC2)cc1` [Astemizole], for which the “fraction of imaged embryos annotated” value was found to be 0.333.
For `O=c1[nH]c2ccccc2n1C1CCN(CCCC(c2ccc(F)cc2)c2ccc(F)cc2)CC1` [Pimozide] the value was 0; for `C=CCC1(CC(C)C)C(=O)NC(=O)NC1=O` [Butalbital], 0.75.
For `CN1CCC2(C)c3cc(O)ccc3N(C)C12` (single isomer, unassigned; (-)) [(-)-Eseroline fumarate salt] the value was 0.917; for `N[C@@H]1C[C@H]1c1ccccc1` [Tranylcypromine hydrochloride], 0.727; for `C[C@]12CC[C@@H](O)C[C@H]1CC[C@@H]1[C@@H]2CC[C@]2(C)C(=O)CC[C@@H]12` [3-alpha-Hydroxy-5-beta-androstan-17-one], 0.75.
`COc1ccc(OC)c(C(O)C(C)N)c1` (stereo unspecified) [Methoxamine hydrochloride]: the “fraction of imaged embryos annotated” value worked out at 0.75.
For `COc1cc2c(c(OC)c1OC)-c1ccc(OC)c(=O)cc1[C@@H](NC(C)=O)CC2` [Colchicine] the value was 0.667; for `CN1[C@@H]2CC[C@H]1C[C@@H](OC1c3ccccc3CCc3ccccc31)C2` [Deptropine citrate], 1.
The value for `CC(=O)NC1CCSC1=O` (racemic) [N-Acetyl-DL-homocysteine Thiolactone] was 0.917.
Take `CC(C)(C)NCC(O)c1ccccc1Cl` (stereo unspecified) [Tulobuterol]: the “fraction of imaged embryos annotated” value came out at 0.917.
For `C[C@]12CC[C@H](O)C[C@@H]1CC[C@@H]1[C@@H]2CC[C@]2(C)C(=O)CC[C@@H]12` [Epiandrosterone] the value was 0.417.
For `C[C@@H]1O[C@@H](O[C@@H]2C=C3CC[C@@H]4[C@H](CC[C@]5(C)[C@@H](c6ccc(=O)oc6)CC[C@]45O)[C@@]3(C)CC2)[C@H](O)[C@H](O)[C@H]1O` [Proscillaridin A] the value was 0; for `CC(C)(N)Cc1ccccc1` [Phentermine hydrochloride], 0.917.
As for `O=c1[nH]oc2c1CCNC2` [THIP Hydrochloride], the “fraction of imaged embryos annotated” value is 0.917.
The value for `CC(=O)OCC(=O)[C@H]1CC[C@H]2[C@@H]3CC[C@H]4C[C@H](O)CC[C@]4(C)[C@H]3C(=O)C[C@]12C` [Alfadolone acetate] was 0.75.
The value for `CCC(=O)O[C@@](Cc1ccccc1)(c1ccccc1)[C@@H](C)CN(C)C` [Levopropoxyphene napsylate] was 0.909; that for `CNC(=O)Oc1ccc2c(c1)[C@]1(C)CCN(C)[C@@H]1N2C` [Eserine hemisulfate salt] was 1; that for `c1ccc2c(c1)OCC(C1=NCCN1)O2` (stereo unspecified) [Idazoxan hydrochloride] was 0.833.
Regarding `COc1ccc(Cc2nccc3cc(OC)c(OC)cc23)cc1OC` [Papaverine hydrochloride], the “fraction of imaged embryos annotated” value came out at 0.833.
The value for `CN[C@@H]1[C@@H](O)[C@@H](O[C@@H]2[C@@H](O)[C@H](O[C@H]3O[C@H](CN)CC[C@H]3N)[C@@H](N)C[C@H]2N)OC[C@]1(C)O.CN[C@@H]1[C@@H](O)[C@@H](O[C@@H]2[C@@H](O)[C@H](O[C@H]3O[C@H]([C@@H](C)N)CC[C@H]3N)[C@@H](N)C[C@H]2N)OC[C@]1(C)O.CN[C@@H]1[C@@H](O)[C@@H](O[C@@H]2[C@@H](O)[C@H](O[C@H]3O[C@H]([C@@H](C)NC)CC[C@H]3N)[C@@H](N)C[C@H]2N)OC[C@]1(C)O` [Gentamicine sulfate] was 0.667; that for `CC[C@@H](CO)NC(=O)[C@@H]1C=C2c3cccc4[nH]cc(c34)C[C@H]2N(C)C1` [Methylergometrine maleate] was 0.909.
For `C[N+]1(C)CCOC(O)(c2ccc(-c3ccc(C4(O)C[N+](C)(C)CCO4)cc3)cc2)C1` (stereo unspecified) [Hemicholinium bromide] the value was 0.917.
The value for `CN(C)C(=O)Oc1cc(OC(=O)N(C)C)cc(C(O)CNC(C)(C)C)c1` (stereo unspecified) [Bambuterol hydrochloride] was 1.
Regarding `CC(O)(CS(=O)(=O)c1ccc(F)cc1)C(=O)Nc1ccc(C#N)c(C(F)(F)F)c1` (stereo unspecified) [Bicalutamide], the “fraction of imaged embryos annotated” value came to 0.75.
Regarding `C[N+]1(C)CCCC(OC(=O)C(O)(c2ccccc2)c2ccccc2)C1` (stereo unspecified) [Mepenzolate bromide], the “fraction of imaged embryos annotated” value was 0.727.
For `CC(C)N(CCC(C(N)=O)(c1ccccc1)c1ccccn1)C(C)C` (stereo unspecified) [Disopyramide] the value was 0.667; for `C[N+]1([O-])[C@@H]2C[C@@H](OC(=O)[C@H](CO)c3ccccc3)C[C@H]1[C@@H]1O[C@@H]12` (stereo partly specified) [Scopolamin-N-oxide hydrobromide], 0.909.
The value for `C=CC[C@]1(O)CC[C@H]2[C@@H]3CCC4=CC(=O)CCC4=C3C=C[C@@]21C` [Altrenogest] was 0.333.
For `O=[N+]([O-])O[C@@H]1CO[C@H]2[C@@H]1OC[C@@H]2O` [Isosorbide mononitrate] the value was 0.833.
